HP1b chromo inh = blocks HP1-beta chromodomain binding to methylated histone tails; P83916; AlphaScreen HP1-beta / biotin-H3K9me3 peptide binding; Potency, µM (titrated, usually from 114 µM), inactives show at the highest dose activity change, negative = inhibition, actives largely listed as inhibitors; 0.56% of 390,000 active; AID 540317; note: nearly all actives have a fitted effect of over 70% in size
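AlphaScreen: HP1-beta (50 nM) preformed 30 min with biotin-H3(1-18)K9me3 peptide (50 nM) in PBS pH 7.4, 0.01% Tween-20. Compound added for 30 min at RT, then streptavidin donor/nickel chelate acceptor beads (10 ug/mL) for 30 min.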
BAZ2B block = inhibitors of human BAZ2B bromodomain. Q9UIF8. AlphaScreen BAZ2B-H3K14Ac peptide displacement. Potency, µM (titrated, usually from 114 µM), inactives show at the highest dose activity change, negative = inhibition, actives largely listed as inhibitors. 4.4% of 360,000 active; note: % is set by controls: 0 for no effect and ±100 for the full control effect; nearly all actives have a fitted effect of over 60% in size
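In this displacement format the biotinylated H3(5-23) peptide acetylated at Lys14 serves as ligand at 50 nM, with BAZ2B at 50 nM in PBS pH 7.4 containing 0.01% Tween-20. Donor and acceptor beads are 10 ug/mL final.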
JMJD2A Tudor inh = inhibitors of human JMJD2A Tudor domain; AID 504339; 4.4% of 390,000 active; O75164; AlphaScreen JMJD2A-Tudor / H3K4me3 peptide binding; Potency, µM (highest dose often 114 µM), for the others: at the highest dose activity change, negative = inhibition, actives largely listed as inhibitors; note: % is set by controls: 0 for no effect and ±100 for the full control effect; nearly all actives have a fitted effect of over 50% in size
12-LOX inh = ALOX12 (human) lipoxygenase inhibition. P18054. purified 12hLO, xylenol orange hydroperoxide absorbance. Potency, µM (doses to about 108 µM), for the others: at the highest dose activity change, negative = inhibition, hits mostly inhibitors. 1.1% of 580,000 active; note: % is set by controls: 0 for no effect and ±100 for the full control effect
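Purified human 12hLO (150 nM final) in 25 mM Hepes, 0.01% Triton X-100, pH 7.0 was preincubated 15 min at room temperature with compound. Then 40 uM arachidonic acid was added, 30 min. Hydroperoxide was read by Fe-XO absorbance ratio 573/405 nm.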
G9a inh = G9a (human) methyltransferase inhibition. Q96KQ7. Potency, µM (top dose mostly 102 µM), inactives show at the top dose activity, negative = inhibition, hits mostly inhibitors. G9a H3K9 monomethylation, AlphaScreen, 2 h. 8.8% of 350,000 active; note: % is set by controls: 0 for no effect and ±100 for the full control effect; nearly all actives have a fitted effect of over 75% in size
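AlphaScreen read-out: biotin-H3K9 peptide (500 nM) methylation by 20 nM enzyme with 20 uM SAM, 2 h at room temperature after 15 min compound preincubation; anti-monomethyl H3K9 antibody plus donor/acceptor beads, 10 min dark.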
Sfp PPTase inh = inhibitors of Bacillus subtilis Sfp phosphopantetheinyl transferase | Biochemical Sfp PPTase activity, qHTS | Potency, µM, without a hit: largest response in the series, negative = inhibition, usual class: inhibitors | AID 1490 | 3.5% of 310,000 active;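 note: the enzyme is Sfp with the accession as filed and its product quenches rhodamine fluorescence; 0% = enzyme reaction without inhibitor and -100% = no enzyme wells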
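With Hepes-Na pH 7.6 buffer containing 10 mM MgCl2, Sfp (15 nM) modified BHQ-2-YbbR (12.5 uM) using rhodamine-CoA (5 uM). Two reads 30 minutes apart at 525/598 nm yielded each well's rate.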
Numbers without * were called inactive; ? = inconclusive; . = no result shown; ! = not active in a repeat; [ ] = another dose, or the depositor's remark. The list is not random: actives were taken first. Their share in the collection is about 8.7%. Calls come from the whole dose curve; as a rule, active = well fitted curve in the direction sought with a large enough effect; inconclusive = small, poorly fitted or top-dose-only effect, or another doubt; inactive = no such curve, though single readings can be large; an effect the other way counts as inactive or inconclusive. Potency is the fitted concentration of half-maximal effect.

SMILES | HP1b chromo inh | BAZ2B block | JMJD2A Tudor inh | 12-LOX inh | G9a inh | Sfp PPTase inh
CCOC(=O)c1[nH]c(C)c(C(=O)OCC2CC2(Cl)Cl)c1C (stereo unspecified) | . | . | . | 54% | . | .
C[S+](=O)([O-])c1ccc(-c2cc(C(=O)N3CCCC3)nn3cccc23)cc1 | . | . | . | 0%[6.33 µM] | . | .
COc1ccc(NC(=O)Cc2c(C)[nH]n(-c3nc(-c4ccc(Cl)cc4)cs3)c2=O)cc1 | . | . | . | 33% | . | .
NS(=O)(=O)c1ccc(NC(=S)N2CCC(O)CC2)cc1 | 12% | 2% | 7% | -27% | 40µM* | 45µM*
Cc1ccccc1NC(=O)c1c(NC(=O)c2ccncc2)sc2c1CCC(C(C)(C)C)C2 (stereo unspecified) | 18% | -15% | ? | ? | 18µM* | .
COc1ccc(N2CCN(S(=O)(=O)c3ccc(-n4cnnn4)c(C)c3)CC2)cc1 | 21% | -12% | -17% | -13% | 7.1µM* | 0%
O=C(/C=C/c1ccccc1[N+](=O)[O-])c1ccc(F)cc1 | 6% | -16% | -3% | -4% | 40µM* | -28%
CCOCCCNC(=O)C1CCc2ncc(-c3ccsc3)n2C1 (stereo unspecified) | . | . | . | 44% | . | .
O=S(=O)(c1ccc2c(c1)OCCO2)c1nc(-c2ccco2)oc1N1CCOCC1 | . | . | . | 12% | . | .
COc1ccc(C(=O)Oc2c(OC)cc(C(=S)N3CCOCC3)cc2OC)cc1 | 15% | -30% | -18% | 2% | 45µM* | -4%
O=C(O)/C=C/C(=O)N(Cc1ccccc1)Cc1ccco1 | 28% | -8% | 2% | -20% | 5% | 9%
COc1ccc(C2CC(=O)c3cc(-c4nc(-c5cccc(Cl)c5)cs4)c(=O)[nH]c3C2)cc1 (stereo unspecified) | 53% | 1% | -1% | -2% | -7%[59 µM] | .
O=C(Nc1cccc(-c2nnc3n2CCCC3)c1)C1CC1 | . | . | . | 1% | . | .
O=C(O)c1ccc2c(c1)C(=O)/C(=C/c1ccccc1)C2=O | 45µM* | 50µM* | ? | -18% | 13µM* | -1%
Cc1ccc(-n2ccnc(NCc3ccccc3)c2=O)cc1C | -16% | ? | -17% | -23% | ? | .
Cc1cccc(/N=C/c2c(C)[nH]n(-c3ccccc3)c2=O)n1 | 42% | ? | -3%[11.4 µM] | 10% | ? | 12%
CCc1ccc(N(C(C)=O)c2nc(CCl)cs2)cc1 | 45% | -23% | -7% | ? | 18µM* | -21%
O=C(Nc1ccc2c(c1)OCCO2)c1cccnc1 | 30% | ? | 89µM* | -4% | -1%[59 µM] | 14%
CCOC(=O)C1=C(CSc2nc3c(cc2C#N)CCC3)OC(N)=C(C#N)C1c1ccccc1 (stereo unspecified) | -14% | 0% | 25µM* | ? | -1%[59 µM] | 20µM*
O=C(O)c1sc2cc(C(F)(F)F)cnc2c1-c1ccccc1 | 64% | -7% | -30% | ? | 13%[0.0925 µM] | -21%
CSc1ncccc1-c1nc2ccccc2[nH]1 | 1% | 11% | -9%[57.1 µM] | 1% | 10µM* | 4%
Cc1ccccc1OCc1nnc(SCCN2CCCC2)n1-c1ccccc1 | 23% | 79µM* | -4% | 8% | -32% | 2%
CCCCN(CCCC)Cc1cc(=O)oc2ccc3ccccc3c12 | . | . | . | 35µM* | . | .
COc1ccc(/C=N/n2c(C)nnc2C)c(OC)c1OC | 35% | 12% | -8% | 492% | 22%[59 µM] | 9%
NCCc1nnc(SCC(=O)c2ccc(Cl)cc2)o1 | 18% | -17% | -3% | 150% | ? | 56µM*
SMILES | HP1b chromo inh | BAZ2B block | JMJD2A Tudor inh | 12-LOX inh | G9a inh | Sfp PPTase inh
Nc1csnc1C(=O)O | 14% | ? | 20µM* | 0% | 32µM* | -3%
Clc1cccc(N2CCN(Cc3ccc(Br)o3)CC2)c1 | ? | ? | 28µM* | ? | 6.3µM* | -27%
Cc1cccc(-n2nc3c(c2NC(=O)c2ccco2)CSC3)c1C | -26% | -6% | 50µM* | ? | 40µM* | 40µM*
COc1ccc(NC(=O)c2nc(-c3ccccc3)oc2C)cc1 | . | . | . | 1% | . | .
COc1ccc(N2CCN(Cc3nc(Cc4cccc(F)c4)no3)C(C)C2)cc1 (stereo unspecified) | ? | 25µM* | 50µM* | -15% | . | 5%
O=C(NNC(=S)Nc1ccc(Br)cc1)c1ccccc1 | 17% | -17% | -24% | 459% | -25% | 10%
CCOc1ncccc1C(=O)N(Cc1nnc(-c2ccccc2Cl)o1)C1CC1 | . | . | . | 25% | . | .
COc1cc(C(=O)N2CCN(C3CCCCC3)CC2)cc(OC)c1OC | ? | ? | 56µM* | 2% | . | -18%
Cc1cccc(NNC(N)=S)c1C | 28% | -24% | -13% | ? | 20µM* | 40µM*
O=C(COCC(=O)Nc1ccc(Oc2ccccc2)cc1)Nc1ccccc1 | . | . | . | -49% | . | .
CCC(CC)c1nnc(NC(=O)C2CC(=O)N(c3ccc4c(c3)OCCO4)C2)s1 (stereo unspecified) | 13% | ? | -18% | 27% | 4%[59 µM] | 13%
Cc1ccc(C(=O)c2cc3c(cc2[N+](=O)[O-])OCCO3)cc1 | -18% | 56µM* | ? | -19% | ? | -16%
CC1CCCN(C2=C(Cl)C(=O)N(c3cccc(Cl)c3)C2=O)C1 (stereo unspecified) | 253% | 95% | 93% | -19% | 64%[59 µM] | -24%
COc1ccc(N(C(=O)Cn2nnc3ccccc32)C(C(=O)NCc2ccco2)c2ccc(C)o2)cc1 (stereo unspecified) | -16% | 45µM* | -25% | 31% | 50µM* | -6%
COc1ccc2cc(C(=O)NCCC(=O)Nc3ccc4c(c3)OCCO4)[nH]c2c1 | . | . | . | 76% | . | .
O=C(CSc1n[nH]c(-c2ccncc2)n1)c1cccc([N+](=O)[O-])c1 | 27% | -31% | -15% | -4% | 22µM* | ?
Cc1c(C(=O)Nc2ccccc2)sc2c1C(c1ccncc1)CC(=O)N2 (stereo unspecified) | . | . | . | -3% | . | .
CSc1ccccc1NC(=O)c1ccccc1C(F)(F)F | . | . | . | -28% | . | .
CC(C)N1CCN(Cc2cnc(N3CCOCC3)s2)CC1CCO (stereo unspecified) | . | . | . | 9% | . | .
O=C(NCCN1Cc2ccccc2OC(c2ccccc2F)C1)c1ccncc1 (stereo unspecified) | . | . | . | 4% | . | .
Cn1nccc1NC(=O)NC(=O)c1c(Cl)cccc1Cl | 30% | -3% | -6% | 244% | 20% | 18%
CCc1nc(-c2c3n(c(=O)n(CC(=O)Nc4cccc(Cl)c4)c2=O)CCCCC3)no1 | . | . | . | 18% | . | .
Cc1ccc(NC(=O)N2CCOCCNC(=O)[C@H]3CCCC[C@H]32)cc1C | . | . | . | 44% | . | .
Cc1cc(C)c(OCCOCCN2CCN(C)CC2)c(Cl)c1 | ? | 32µM* | 1.6µM* | ? | 3.5µM* | -30%
C=CCNC(=O)/C=C/c1cccs1 | 32% | -10% | 10% | ? | 8% | 12%
CC(C)C[C@@H](C=O)NC(=O)[C@H](CC(C)C)NC(=O)[C@H](CC(C)C)NC(=O)OCc1ccccc1 | . | . | . | -4% | 8.9µM* | -9%
COc1ccc(C2CC(=O)c3cc(-c4nc(-c5cccc([N+](=O)[O-])c5)cs4)c(=O)n(-c4ccc(C)c(C)c4)c3C2)cc1 (stereo unspecified) | 37% | -39% | -22% | -14% | 11µM* | .
